Our source for the PBM binding z-score values is the supplement of paper PMC6555819.

For the first test, the system named is RXRa homodimer (NR concentration 180 nM). Description: PBM binding z-score (relative to random genomic background probes); higher = stronger binding; sequences stand for … in GC…GCGATTGACAGCGTAGAATGAAGG
In short, it runs like this: (§1)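 Ligand-free nuclear receptor dimers were applied to custom Agilent 4×180K protein-binding microarrays whose double-stranded probes carried direct-repeat seeds, single-nucleotide variants, half-site ablations and random human genomic background sequences in 34-nt variable regions. Incubation lasted 1 h. Binding z-scores were computed against the random background probes from regression-normalized fluorescence.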
CGTCCTAGGTCAGAGAGGTCAGTGAATGCCGAGT: the PBM binding z-score turned out to be 4.49.

Regarding CAGACTAGGTCAGGGCCAGTATAGGAGGAACGTT, the PBM binding z-score worked out at 1.3.

For GCGACCGGGGCATCAGCAGGTTACCATAACTTAA, the PBM binding z-score amounted to 0.943.

Regarding TCGAGTAGGTTAGTCGGTGCATTCAGCCAACATA, the PBM binding z-score is -0.152.

TAGTCTAGGTCATTGGGCCAGTATAGTACGCATC came in with a PBM binding z-score of 3.26.

On to CTCGAAAGGTGGGTTGAGGTGAGTATACGGATAA, for which the PBM binding z-score stood at 0.396.

Turning to CCTACCGGGCCAAAAAGGTCATTGATGCCGATAA, the PBM binding z-score turned out to be 4.6.

ACTATTAGTTGACTTAGGGCGACCGATACGACGC came in with a PBM binding z-score of 0.421.

On to GGATCGAGGGCATTCGAGTTGATAGCATGGCGAT, for which the PBM binding z-score turned out to be 0.598.

In turn, ATCGAAAGGCCGAAGGTGAGTATACCCACCCGAA yielded a PBM binding z-score of 0.581.

Regarding ATATGTAGGTTGCATCCGGGTCATTCAGGCTATG, the PBM binding z-score was determined as 2.28.

Sequence TAGCCTAGGTCATTGGGCCAGCATAGTACGCATC displayed a PBM binding z-score of 3.01.

For ACAGAAAGGTGATGAAGGTAACTCAGGCTATCAT, the PBM binding z-score came out at 1.

CCTCGGAGGACAGAAGGTCAGCGCTGTCCGCTTT had a PBM binding z-score of 2.54.

The sequence CCTGCTAGGTCAATGGTCATCTAAAGCAGCTCGC yielded a PBM binding z-score of 2.51.

As for CCCTACGGGTCACGAGGTTATAGCACGACGAGCG, the PBM binding z-score is 7.45.

For GCTTGTAAATCAAGGTTAAGAAAGACTAAGCTAA, the PBM binding z-score came out at 0.942.

For the sequence CATACAGGGTCAGCTAGGCCATAGTAGGGACGGC, the PBM binding z-score was 4.53.

For another test, the system named is THRa:RXRa (NR concentration 90 nM, RXRa partner concentration 90 nM). The description is as above. A digest of the protocol: as §1
As to TCTTGTAGATCAATAGAGGTTAATAAAGTGCGCT, the PBM binding z-score stood at 2.36.

In turn, GGAACGAGGGCAAGTTGATATCAGAGTTTGATGG registered a PBM binding z-score of 1.46.

As for CGTCAAAGTTCAACTAAGGTAACGTGAAGCACGC, the PBM binding z-score was determined as 5.14.

CTCGAAAGGTCGTGCTCAGGTGTGTATACCAAAC returned a PBM binding z-score of 3.

Take TCTAGTTGGTCACGGAGGTCACACATGACGGGTA: the PBM binding z-score was found to be 3.73.

For CCGACTGGGGCATAAGGTTACCATAAGCCAGCCC, the PBM binding z-score stood at 2.01.

The sequence TAGCCTAGGTCATGGGCTAGTATACCACGCGAAC displayed a PBM binding z-score of 3.07.

The sequence CCTTCCGGGTCAAGGTTATAGCACGGGTGGTACG had a PBM binding z-score of 3.73.

Turning to TCATATAGGTCATACAGGTGAAAGTCGGCATCTA, the PBM binding z-score is 3.42.

In the case of ACTATTAGTTGACTTAGGGCAAACGATACGACGC, the PBM binding z-score was 1.24.

Regarding GAAACGAGGGCAAAGTTGATAGCATCTGTCGACG, the PBM binding z-score turned out to be 1.57.

ACAGACAGGTGACTGAAGGTAACTCAGCTGGACG: the PBM binding z-score turned out to be 1.94.

TGAAGGAGGTTATAAGATCAGGGAACGTTGCAAA displayed a PBM binding z-score of 0.689.

Sequence TATTGTAGATCAAGCAGGTTAAGAAAGCCTGAGT came in with a PBM binding z-score of 0.288.

Consider TGTCAAAGTTCAAAGGTAACTTAAGTATCCACAC, for which the PBM binding z-score was 3.6.

With TCTTGTAGATCAAAGGTTACGAAAGCCGAAGCCT, the PBM binding z-score turned out to be 1.66.

Take ATATGTAGGTTAAGGGCCATTCAGGTTGGTTCGC: the PBM binding z-score worked out at 1.17.

As to TCTGCTAGGTCCGTTGGTCAGCTAACGAGCTGCC, the PBM binding z-score is -0.748.

With CGTCAAAGTTCAAATAAGGTAACGTAAAGCACGC, the PBM binding z-score is 5.07.

Regarding TCTATTAGTTGATTCGGGCAACCGAAACAGCGGA, the PBM binding z-score was 0.247.

Sequence CATACAGGATCAGCTAGGCCAGAGTAGGGACGGC displayed a PBM binding z-score of -0.122.

With ACAGGCAGGTGAGTGAAGGTAACTCAGCTGGACG, the PBM binding z-score came to 1.31.

For the sequence CGTCCTAGGTCAGAGAGGTCAGTGAATGCCGAGT, the PBM binding z-score was 3.77.

Sequence CAGACTAGGTCAGGGCCAGTATAGGAGGAACGTT gave a PBM binding z-score of 1.65.

GCGACCGGGGCATCAGCAGGTTACCATAACTTAA showed a PBM binding z-score of 1.61.

Turning to TCGAGTAGGTTAGTCGGTGCATTCAGCCAACATA, the PBM binding z-score was -0.374.

TAGTCTAGGTCATTGGGCCAGTATAGTACGCATC: the PBM binding z-score came out at 3.32.

In the case of CTCGAAAGGTGGGTTGAGGTGAGTATACGGATAA, the PBM binding z-score is 4.18.

Consider CCTACCGGGCCAAAAAGGTCATTGATGCCGATAA, for which the PBM binding z-score stood at 3.29.

Regarding ACTATTAGTTGACTTAGGGCGACCGATACGACGC, the PBM binding z-score was 1.12.

GGATCGAGGGCATTCGAGTTGATAGCATGGCGAT returned a PBM binding z-score of 3.39.

Consider ATCGAAAGGCCGAAGGTGAGTATACCCACCCGAA, for which the PBM binding z-score stood at 0.037.

Take ATATGTAGGTTGCATCCGGGTCATTCAGGCTATG: the PBM binding z-score amounted to 3.03.

Turning to TAGCCTAGGTCATTGGGCCAGCATAGTACGCATC, the PBM binding z-score was 2.76.

With ACAGAAAGGTGATGAAGGTAACTCAGGCTATCAT, the PBM binding z-score was determined as 1.44.

Turning to CCTCGGAGGACAGAAGGTCAGCGCTGTCCGCTTT, the PBM binding z-score came to 2.57.

In the case of CCTGCTAGGTCAATGGTCATCTAAAGCAGCTCGC, the PBM binding z-score was determined as 2.23.

As for CCCTACGGGTCACGAGGTTATAGCACGACGAGCG, the PBM binding z-score is 3.59.

With GCTTGTAAATCAAGGTTAAGAAAGACTAAGCTAA, the PBM binding z-score was 1.5.

Sequence CATACAGGGTCAGCTAGGCCATAGTAGGGACGGC had a PBM binding z-score of 3.22.

A further test relates to THRa homodimer (NR concentration 90 nM). Described as above. A digest of the protocol:
as §1
TCTTGTAGATCAATAGAGGTTAATAAAGTGCGCT: the PBM binding z-score was -0.525.

In the case of GGAACGAGGGCAAGTTGATATCAGAGTTTGATGG, the PBM binding z-score was 0.151.

In turn, CGTCAAAGTTCAACTAAGGTAACGTGAAGCACGC returned a PBM binding z-score of 1.68.

CTCGAAAGGTCGTGCTCAGGTGTGTATACCAAAC had a PBM binding z-score of 0.4.

For the sequence TCTAGTTGGTCACGGAGGTCACACATGACGGGTA, the PBM binding z-score was 2.5.

The sequence CCGACTGGGGCATAAGGTTACCATAAGCCAGCCC gave a PBM binding z-score of 1.13.

Regarding TAGCCTAGGTCATGGGCTAGTATACCACGCGAAC, the PBM binding z-score was found to be 0.81.

CCTTCCGGGTCAAGGTTATAGCACGGGTGGTACG showed a PBM binding z-score of 2.35.

Turning to TCATATAGGTCATACAGGTGAAAGTCGGCATCTA, the PBM binding z-score was determined as 0.973.

In turn, ACTATTAGTTGACTTAGGGCAAACGATACGACGC gave a PBM binding z-score of 0.149.

Consider GAAACGAGGGCAAAGTTGATAGCATCTGTCGACG, for which the PBM binding z-score is -0.284.

Consider ACAGACAGGTGACTGAAGGTAACTCAGCTGGACG, for which the PBM binding z-score was -0.751.

The sequence TGAAGGAGGTTATAAGATCAGGGAACGTTGCAAA came in with a PBM binding z-score of 0.0287.

TATTGTAGATCAAGCAGGTTAAGAAAGCCTGAGT registered a PBM binding z-score of -0.434.

TGTCAAAGTTCAAAGGTAACTTAAGTATCCACAC returned a PBM binding z-score of -0.309.

For the sequence TCTTGTAGATCAAAGGTTACGAAAGCCGAAGCCT, the PBM binding z-score is -0.301.

In the case of ATATGTAGGTTAAGGGCCATTCAGGTTGGTTCGC, the PBM binding z-score turned out to be 0.32.

Sequence TCTGCTAGGTCCGTTGGTCAGCTAACGAGCTGCC gave a PBM binding z-score of -1.13.

Regarding CGTCAAAGTTCAAATAAGGTAACGTAAAGCACGC, the PBM binding z-score was 2.01.

Turning to TCTATTAGTTGATTCGGGCAACCGAAACAGCGGA, the PBM binding z-score is 0.0848.

As for CATACAGGATCAGCTAGGCCAGAGTAGGGACGGC, the PBM binding z-score was found to be 0.03.

In the case of ACAGGCAGGTGAGTGAAGGTAACTCAGCTGGACG, the PBM binding z-score is -0.451.

The sequence CGTCCTAGGTCAGAGAGGTCAGTGAATGCCGAGT returned a PBM binding z-score of 1.92.

CAGACTAGGTCAGGGCCAGTATAGGAGGAACGTT yielded a PBM binding z-score of 0.0626.

In turn, GCGACCGGGGCATCAGCAGGTTACCATAACTTAA yielded a PBM binding z-score of 0.295.

The sequence TCGAGTAGGTTAGTCGGTGCATTCAGCCAACATA showed a PBM binding z-score of -0.377.

Sequence TAGTCTAGGTCATTGGGCCAGTATAGTACGCATC had a PBM binding z-score of 1.55.

The sequence CTCGAAAGGTGGGTTGAGGTGAGTATACGGATAA came in with a PBM binding z-score of 1.75.

CCTACCGGGCCAAAAAGGTCATTGATGCCGATAA showed a PBM binding z-score of 1.04.

ACTATTAGTTGACTTAGGGCGACCGATACGACGC showed a PBM binding z-score of 0.262.

In turn, GGATCGAGGGCATTCGAGTTGATAGCATGGCGAT had a PBM binding z-score of -0.117.

On to ATCGAAAGGCCGAAGGTGAGTATACCCACCCGAA, for which the PBM binding z-score was -0.66.

With ATATGTAGGTTGCATCCGGGTCATTCAGGCTATG, the PBM binding z-score is 1.96.

The sequence TAGCCTAGGTCATTGGGCCAGCATAGTACGCATC showed a PBM binding z-score of 0.613.

On to ACAGAAAGGTGATGAAGGTAACTCAGGCTATCAT, for which the PBM binding z-score turned out to be 0.0697.

For the sequence CCTCGGAGGACAGAAGGTCAGCGCTGTCCGCTTT, the PBM binding z-score is -0.027.

In turn, CCTGCTAGGTCAATGGTCATCTAAAGCAGCTCGC displayed a PBM binding z-score of 0.612.

Turning to CCCTACGGGTCACGAGGTTATAGCACGACGAGCG, the PBM binding z-score amounted to 1.02.

In turn, GCTTGTAAATCAAGGTTAAGAAAGACTAAGCTAA had a PBM binding z-score of -0.456.

Consider CATACAGGGTCAGCTAGGCCATAGTAGGGACGGC, for which the PBM binding z-score was determined as 0.737.
